About 79,000 compounds went through this panel and 15% of them were active in at least one assay; those are over-represented in the sample as a whole. Activity calls are given as the source filed them. No stated cut-off is given here; in the data, active means growth inhibition above about 70%; inactive means the rest.
Experiments:
[1] = NCI Yeast Anticancer Drug Screen. Data for the wt2 strain (AID 169);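 further: 0% = growth of vehicle-treated yeast cultures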; details: S. cerevisiae wt2 strain growth inhibition, stronger effect = higher value
Method in brief: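 Steps: yeast strain treated with compound; growth recorded; inhibition calculated relative to cultures given vehicle alone.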

[2] = NCI Yeast Anticancer Drug Screen. Data for the mlh1 strain (AID 171);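 further: 0% = growth of vehicle-treated control cultures of the same strain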; details: S. cerevisiae mlh1 strain growth inhibition, stronger effect = higher value
Method in brief: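 Yeast screen: mutant strain plus compound, growth scored against vehicle control wells.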

[3] = NCI Yeast Anticancer Drug Screen. Data for the sgs1 strain (AID 173);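 further: 0% = growth of vehicle-only control cultures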; details: S. cerevisiae sgs1 mutant, stronger effect = higher value
Method in brief: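 Inhibition of yeast growth served as the measure. The mutant strain was treated with each compound, and growth was normalised to cultures receiving vehicle alone.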

[4] = NCI Yeast Anticancer Drug Screen. Data for the mlh1 rad18 strain (AID 175); details: S. cerevisiae mlh1 rad18 strain growth inhibition, stronger effect = higher value
Method in brief: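 Compound-treated yeast growth, normalised to vehicle controls. Strain bears defined DNA repair mutations.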

[5] = NCI Yeast Anticancer Drug Screen. Data for the rad18 strain (AID 177); details: S. cerevisiae rad18 mutant growth inhibition, stronger effect = higher value
Method in brief: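 Inhibition values reflect reduced yeast growth compared with vehicle-treated controls, using a strain engineered with a DNA damage repair defect.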

[6] = NCI Yeast Anticancer Drug Screen. Data for the rad52 strain (AID 147);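 further: 0% = growth of vehicle-treated control cultures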; details: S. cerevisiae rad52 mutant growth inhibition, stronger effect = higher value
Method in brief: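 Genetically altered yeast (DNA damage repair defect) treated with compound; inhibition calculated relative to vehicle.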

[7] = NCI Yeast Anticancer Drug Screen. Data for the wt1 strain (AID 149);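 further: 0% = growth of vehicle-treated wt1 cultures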; details: S. cerevisiae wt1 strain (SPY 50644) growth inhibition, stronger effect = higher value
Method in brief: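 Vehicle-normalised growth inhibition; strain wt1; compound exposure.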

[8] = NCI Yeast Anticancer Drug Screen. Data for the rad50EPP+ strain (AID 151);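 further: 0% = growth of vehicle-treated control cultures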; details: S. cerevisiae rad50 mutant strain, stronger effect = higher value
Method in brief: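 Strain rad50EPP+; compound exposure; % growth inhibition vs vehicle.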

[9] = NCI Yeast Anticancer Drug Screen. Data for the mgt1 strain (AID 153); details: S. cerevisiae mgt1 mutant growth inhibition, stronger effect = higher value
Method in brief: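 Read-out: yeast growth inhibition vs vehicle control. Strain mgt1, drawn from a panel altered in DNA damage repair or cell cycle control.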

[10] = NCI Yeast Anticancer Drug Screen. Data for the rad50 strain (AID 155);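 further: 0% = growth of vehicle-only cultures of the same strain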; details: S. cerevisiae rad50 strain growth inhibition, stronger effect = higher value
Method in brief: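 A DNA repair-deficient yeast mutant serves as the test organism; compound-induced growth inhibition is calculated against vehicle-treated cells.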

[11] = NCI Yeast Anticancer Drug Screen. Data for the mec2-1 strain (AID 157); details: S. cerevisiae mec2-1 strain, stronger effect = higher value
Method in brief: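 Cells of the genetically defined mec2-1 yeast strain are incubated with test compound. Inhibition of growth is calculated against vehicle-treated controls.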

[12] = NCI Yeast Anticancer Drug Screen. Data for the rad14 strain (AID 159);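 further: 0% = growth of vehicle-treated control cultures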; details: S. cerevisiae rad14 strain growth inhibition, stronger effect = higher value
Method in brief: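 Vehicle-treated cultures served as the baseline for growth inhibition of a DNA repair-mutant yeast strain exposed to each compound.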

[13] = NCI Yeast Anticancer Drug Screen. Data for the sgs1 mgt1 strain (AID 161);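 further: 0% = growth of cultures given vehicle only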; details: S. cerevisiae sgs1 mgt1 strain, stronger effect = higher value
Method in brief: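 Mutant yeast exposed to compound; growth scored against vehicle-only wells.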

[14] = NCI Yeast Anticancer Drug Screen. Data for the CLN2oe strain (AID 163);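 further: 0% = growth of vehicle-only control cultures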; details: S. cerevisiae CLN2oe strain, stronger effect = higher value
Method in brief: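 Strain altered in cell-cycle control, incubated with compound; growth compared to solvent-treated controls.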

[15] = NCI Yeast Anticancer Drug Screen. Data for the cln2 rad14 strain (AID 165);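 further: 0% = growth equal to vehicle treated cultures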; details: S. cerevisiae cln2 rad14 strain, stronger effect = higher value
Method in brief: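 The screen exposed genetically defined yeast (cln2 rad14) to test compounds and scored growth inhibition relative to vehicle-treated controls.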

[16] = NCI Yeast Anticancer Drug Screen. Data for the bub3 strain (AID 167); details: S. cerevisiae bub3 mutant strain, stronger effect = higher value
Method in brief: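 Inhibition values come from growth of compound-treated mutant yeast normalised to vehicle-treated controls.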

[17] = at 5.0 µM (retest, dose inferred, filed as 0.5)
[18] = at 50.0 µM (retest, dose inferred, filed as 5.0)

Measured: growth inhibition

CCCCCCCCNCCCCCCCC
inactive: [1]; at 1.2 µM 0% | [1]; at 3.7 µM 17% | [2]; at 1.2 µM 6% | [2]; at 3.7 µM 20% | [3]; at 1.2 µM 11% | [3]; at 3.7 µM 30% | [5]; at 1.2 µM 14% | [5]; at 3.7 µM 38%
active: [1]; at 11.0 µM 76% | [1]; at 33.0 µM 99% | [1]; at 100.0 µM 99% | [2]; at 11.0 µM 96% | [2]; at 33.0 µM 99% | [2]; at 100.0 µM 100% | [3]; at 11.0 µM 94% | [3]; at 33.0 µM 97% | [3]; at 100.0 µM 97% | [4]; [17] 80% | [4]; [18] 99% | [4]; at 50.0 µM 99.3% | [5]; at 11.0 µM 91% | [5]; at 33.0 µM 99% | [5]; at 100.0 µM 95%

CN(C)CCCn1c2c3ccccc3ccc2c2oc(=O)c3ccccc3c21
active: [6]; at 11.0 µM 86% | [6]; at 33.0 µM 97% | [6]; at 100.0 µM 98% | [7]; at 33.0 µM 84% | [7]; at 100.0 µM 97% | [8]; at 11.0 µM 95% | [8]; at 33.0 µM 98% | [8]; at 100.0 µM 98% | [9]; at 33.0 µM 92% | [9]; at 100.0 µM 98% | [10]; at 11.0 µM 91% | [10]; at 33.0 µM 97% | [10]; [18] 98% | [10]; at 50.0 µM 99% | [10]; at 100.0 µM 98% | [11]; at 33.0 µM 88% | [11]; [18] 98% | [11]; at 50.0 µM 98.8% | [11]; at 100.0 µM 96% | [12]; at 33.0 µM 83% | [12]; at 100.0 µM 98% | [13]; [18] 75% | [13]; at 50.0 µM 98.7% | [14]; at 33.0 µM 86% | [14]; at 100.0 µM 97% | [15]; [18] 97% | [15]; at 50.0 µM 98.4% | [16]; at 33.0 µM 87% | [16]; [18] 98% | [16]; at 50.0 µM 99.2% | [16]; at 100.0 µM 98% | [1]; at 33.0 µM 93% | [1]; at 100.0 µM 97% | [2]; at 33.0 µM 90% | [2]; at 100.0 µM 98% | [3]; at 33.0 µM 85% | [3]; at 100.0 µM 96% | [4]; [18] 98% | [4]; at 50.0 µM 99.2% | [5]; at 33.0 µM 93% | [5]; at 100.0 µM 98%
inactive: [6]; at 1.2 µM 3% | [6]; at 3.7 µM 33% | [7]; at 1.2 µM -10% | [7]; at 3.7 µM -7% | [7]; at 11.0 µM 26% | [8]; at 1.2 µM 13% | [8]; at 3.7 µM 58% | [9]; at 1.2 µM 13% | [9]; at 3.7 µM 33% | [9]; at 11.0 µM 53% | [10]; at 1.2 µM 0% | [10]; at 3.7 µM 45% | [10]; [17] 22% | [11]; at 1.2 µM 0% | [11]; at 3.7 µM 28% | [11]; [17] 21% | [11]; at 11.0 µM 48% | [12]; at 1.2 µM -6% | [12]; at 3.7 µM 10% | [12]; at 11.0 µM 30% | [13]; [17] -9% | [14]; at 1.2 µM 3% | [14]; at 3.7 µM 14% | [14]; at 11.0 µM 44% | [15]; [17] -17% | [16]; at 1.2 µM 20% | [16]; at 3.7 µM 11% | [16]; [17] 12% | [16]; at 11.0 µM 23% | [1]; at 1.2 µM -22% | [1]; at 3.7 µM -9% | [1]; at 11.0 µM 50% | [2]; at 1.2 µM 22% | [2]; at 3.7 µM 30% | [2]; at 11.0 µM 53% | [3]; at 1.2 µM 0% | [3]; at 3.7 µM -2% | [3]; at 11.0 µM 34% | [4]; [17] -1% | [5]; at 1.2 µM -10% | [5]; at 3.7 µM -2% | [5]; at 11.0 µM 47%

O=C(Nn1c(-c2ccccc2)nc2ccccc2c1=O)c1ccc(CS)cc1
inactive: [6]; at 1.2 µM 5% | [6]; at 3.7 µM 20% | [6]; at 11.0 µM 12% | [6]; at 33.0 µM 53% | [7]; at 1.2 µM -4% | [7]; at 3.7 µM -6% | [7]; at 11.0 µM -1% | [7]; at 33.0 µM 23% | [8]; at 1.2 µM -2% | [8]; at 3.7 µM 6% | [8]; at 11.0 µM 5% | [8]; at 33.0 µM 31% | [9]; at 1.2 µM -9% | [9]; at 3.7 µM -19% | [9]; at 11.0 µM -17% | [9]; at 33.0 µM 23% | [10]; at 1.2 µM -5% | [10]; at 3.7 µM 2% | [10]; [17] -35% | [10]; at 11.0 µM 8% | [10]; at 33.0 µM 47% | [10]; [18] 10% | [11]; at 1.2 µM -4% | [11]; at 3.7 µM -17% | [11]; [17] -23% | [11]; at 11.0 µM -15% | [11]; at 33.0 µM 24% | [11]; [18] 34% | [11]; at 50.0 µM 43.4% | [12]; at 1.2 µM -16% | [12]; at 3.7 µM -16% | [12]; at 11.0 µM -19% | [12]; at 33.0 µM 21% | [13]; [17] -11% | [13]; [18] 27% | [13]; at 50.0 µM 60.2% | [14]; at 1.2 µM -11% | [14]; at 3.7 µM 10% | [14]; at 11.0 µM 0% | [14]; at 33.0 µM 20% | [15]; [17] 19% | [15]; [18] 40% | [15]; at 50.0 µM 27.5% | [16]; at 1.2 µM -7% | [16]; at 3.7 µM -14% | [16]; [17] -12% | [16]; at 11.0 µM -13% | [16]; at 33.0 µM 47% | [16]; at 50.0 µM 50.8% | [1]; at 1.2 µM 9% | [1]; at 3.7 µM 6% | [1]; at 11.0 µM 9% | [1]; at 33.0 µM 34% | [2]; at 1.2 µM 9% | [2]; at 3.7 µM 7% | [2]; at 11.0 µM 10% | [2]; at 33.0 µM 53% | [3]; at 1.2 µM 15% | [3]; at 3.7 µM 8% | [3]; at 11.0 µM 21% | [3]; at 33.0 µM 65% | [4]; [17] -22% | [4]; at 50.0 µM 48% | [5]; at 1.2 µM 15% | [5]; at 3.7 µM 16% | [5]; at 11.0 µM 14% | [5]; at 33.0 µM 62%
active: [6]; at 100.0 µM 98% | [7]; at 100.0 µM 98% | [8]; at 100.0 µM 76% | [9]; at 100.0 µM 97% | [10]; at 50.0 µM 79.2% | [10]; at 100.0 µM 98% | [11]; at 100.0 µM 97% | [12]; at 100.0 µM 97% | [14]; at 100.0 µM 97% | [16]; [18] 81% | [16]; at 100.0 µM 98% | [1]; at 100.0 µM 98% | [2]; at 100.0 µM 98% | [3]; at 100.0 µM 98% | [4]; [18] 74% | [5]; at 100.0 µM 98%
